Experimental findings from PubChem BioAssay (Tox21) are described below.

Results filed as inconclusive are left out. The source made the active and inactive calls. Unless noted, calls come from the whole dose curve.

Experiment [1] is described as follows: Nuclear factor erythroid 2-related factor 2/antioxidant responsive element (Nrf2/ARE) small molecule agonists: qHTS cell viability counter screen in human keratinocytes (AID 1919968; active = well fitted curve in the direction sought with a large enough effect in the repeat runs; an effect the other way counts as inactive or inconclusive; note: nearly all actives have a fitted effect of over 55% in size; note: potency is the fitted concentration of half-maximal effect). In a few lines: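 KeratinoSens HaCaT cells, 1,500/well, preincubated 5 h, then exposed to compounds in DMSO for 23 h at 37 C/5% CO2. Viability read as CellTiter-Fluor fluorescence after 1 h, in the same wells as the ARE-luciferase read.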

The nature of experiment [2]: Nuclear factor erythroid 2-related factor 2/antioxidant responsive element (Nrf2/ARE) small molecule agonists: luciferase reporter gene qHTS assay in human keratinocytes (AID 1919969; note: nearly all actives have a fitted effect of over 35% in size). (A reporter such as luciferase makes a cellular process visible.)
In experiment [3] the target is Gonadotropin-releasing hormone receptor (Homo sapiens) (UniProt P30968). In words: Human gonadotropin-releasing hormone receptor (GnRHR) small molecule agonists, calcium flux assay in GnRHR-HEK293 cells (AID 1920063). Note: nearly all actives have a fitted effect of over 35% in size. In a few lines: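 HEK293 cells stably expressing human GnRHR were dye-loaded for 1 h at 37 C. Compound was added in agonist mode and fluorescence (Ex/Em 480/540) recorded kinetically for 3 min. Fifteen concentrations, triplicates.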
A general note: Calcium flux is commonly read through the fluorescence of an indicator in the cells.

Experiment [4] addresses KiSS-1 receptor (Homo sapiens) (UniProt Q969F8). Description: Human kisspeptin (KISS1R) small molecule agonists, calcium flux assay in KISS1R-HEK293 cells (AID 1920064; active = well fitted curve in the direction sought with a large enough effect in the repeat runs; an effect the other way counts as inactive or inconclusive). In a few lines: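 HEK293 cells stably expressing human KISS1R were loaded with calcium dye for 1 h at 37 C, then given compound; fluorescence (Ex/Em 480/540) was read kinetically for 3 min. Fifteen concentrations, triplicate.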

Experiment [5] is described as follows: G protein-coupled receptor (GPCR) small molecule agonists, calcium flux assay: HEK293 wild type cell line counter screen (AID 1920065). The gist of the method:
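Wild-type HEK293 cells plated 18 h, loaded with calcium dye 1 h at 37 C, then compounds added in agonist mode (ATP as positive control). Kinetic fluorescence Ex/Em 480/540 recorded 3 min at 1 sec intervals; 15 concentrations, triplicate.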

A short description of experiment [6]: p53 small molecule agonists, cell-based qHTS assay with human liver microsomes (AID 1963577). The gist of the method: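 Fluorescence of the beta-lactamase reporter in p53RE-bla cells, detected with LiveBLAzer substrate (2 h, room temperature, dark), served as the read-out after 16 h compound exposure at 37 C with human liver microsomes and NADPH, each 0.5 mg/mL final.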
On the technique in general: qHTS replaces the single test concentration by a dilution series.

The nature of experiment [7]: p53 small molecule agonists, cell-based qHTS assay with rat liver microsomes (AID 1963578). The gist of the method:
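Cells carrying a p53 response element–beta-lactamase reporter were plated and rested 5 h, then dosed with compound in DMSO plus rat liver microsomes and NADPH, each at 0.5 mg/mL final. After 16 h at 37 C, LiveBLAzer substrate was added for 2 h.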

Experiment [8] can be described thus: p53 small molecule agonists, cell-based qHTS assay with human liver microsomes: qHTS cell viability counter screen (AID 1963579). Note: nearly all actives have a fitted effect of over 45% in size. The gist of the method: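 Cytotoxicity counter screen: p53RE-bla, 4,000 cells/well; 5 h settle, 37 C/5% CO2; cpd + HLM 0.5 mg/mL + NADPH 0.5 mg/mL (final); 16 h, 37 C; CellTiter-Glo, 30 min RT, luminescence.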
Experiment [9] is described as follows: p53 small molecule agonists, cell-based qHTS assay: qHTS cell viability counter screen (AID 1963581). Note: nearly all actives have a fitted effect of over 45% in size. The gist of the method: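 p53RE-bla HCT-116 cells, compounds added 5 h after plating and incubated 16 h at 37 C. Cytotoxicity measured in the same wells as intracellular ATP by CellTiter-Glo luminescence after 30 min at room temperature.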
Experiment [10] concerns the target 5-hydroxytryptamine receptor 2A (Homo sapiens) (UniProt P28223). Description: 5-hydroxytryptamine receptor 2A (HTR2A) small molecule antagonists, cell-based qHTS assay (AID 1963586). Note: nearly all actives have a fitted effect of over 45% in size. In a few lines: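 Antagonist-mode intracellular calcium assay: DOI (4 nM) added after 5 min compound pre-incubation at room temperature to dye-loaded HTR2A-CHO cells. Fluorescence followed for 3 min, sampled every second.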

Experiment [11] has the same target. In words: 5-hydroxytryptamine receptor 2A (HTR2A) small molecule agonists, cell-based qHTS assay (AID 1963587). Note: nearly all actives have a fitted effect of over 30% in size. In a few lines: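 Kinetic calcium-flux fluorescence (2 min, 1 sec intervals) after compound addition in agonist mode. HTR2A-CHO cells were cultured 18 h, then dye-loaded 1 h at 37 C.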
Experiment [12] addresses Muscarinic acetylcholine receptor M1 (Homo sapiens) (UniProt P11229). Description: Cholinergic receptor muscarinic 1 (CHRM1) small molecule agonists, cell-based qHTS assay (AID 1963589). Note: nearly all actives have a fitted effect of over 35% in size. The gist of the method:
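CHO cells stably expressing human CHRM1 were loaded with calcium dye for 1 h at 37 C, then compound was added in agonist mode. Intracellular calcium fluorescence was followed kinetically at 1 s intervals. Fifteen concentrations were tested in three independent runs.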

A short description of experiment [13]: cAMP Responsive Elements (CRE) small molecule antagonists, cell-based qHTS assay (AID 1963591; active = well fitted inhibition curve with a large enough effect in the signal ratio in the repeat runs, not every such curve was filed as active; the % refers to the signal ratio). The gist of the method:
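CRE-bla HEK293T cells plated 18 h, then given compound plus NKH477 at 0.25 uM final for 3 h at 37C. Beta-lactamase reporter read with LiveBLAzer B/G FRET substrate after 2 h at room temperature.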

Experiment [14] deals with Beta-2 adrenergic receptor (Homo sapiens) (UniProt P07550). Description: Adrenergic beta2 receptor (ADRB2) small molecule antagonists, cell-based qHTS assay (AID 1963592). Note: series mostly up to about 92 µM; nearly all actives have a fitted effect of over 50% in size. In a few lines:
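Cells (CHO, stable ADRB2 overexpression) incubated 18-20hr at 37C; compounds added from DMSO; agonist mix (1nM isoproterenol, 100uM IBMX, 25uM Ro-20-1724) added; 0.5hr RT; d2-cAMP and anti-cAMP-cryptate added; 1hr RT; 665/615 nm read.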

In experiment [15] the target is D(2) dopamine receptor (Homo sapiens) (UniProt P14416). Description: Dopamine D2 receptor (DRD2) small molecule antagonists, cell-based qHTS assay (AID 1963595; active = well fitted inhibition curve with a large enough effect in the signal ratio in the repeat runs, with a control signal flat; the % refers to the signal ratio). In a few lines: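 Antagonist mode in DRD2-HEK293 cells: after compound addition with 0.1 mM Ro20-1724, cells received quinpirole (12 nM) and NKH477 (200 nM) for 30 min at room temperature; HTRF cAMP read after 1 h detection.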

Experiment [16] can be described thus: p53 small molecule agonists, cell-based qHTS assay with rat liver microsomes: qHTS cell viability counter screen (AID 1963580). Note: nearly all actives have a fitted effect of over 45% in size. The gist of the method: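 Intracellular ATP, by CellTiter-Glo luminescence, defines viability. HCT-116 p53RE-bla cells, 4,000 per well, were compound-treated in the presence of rat liver microsomes and NADPH for 16 h at 37 C.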
Experiment [17] in a line: p53 small molecule agonists, cell-based qHTS assay (AID 1963582; active = well fitted activation curve with a large enough effect in the signal ratio in the repeat runs, not every such curve was filed as active; the % refers to the signal ratio). The gist of the method:
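p53RE-bla reporter cells, compounds added in DMSO after 5 h plating, incubated 16 h at 37 C. Beta-lactamase read via 2 h room-temperature LiveBLAzer B/G FRET substrate, fluorescence intensity.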

The target of experiment [18] is Muscarinic acetylcholine receptor M1 (Homo sapiens) (UniProt P11229). Description: Cholinergic receptor muscarinic 1 (CHRM1) small molecule antagonists, cell-based qHTS assay (AID 1963588). Note: nearly all actives have a fitted effect of over 40% in size. In a few lines:
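CHRM1-CHO calcium-flux assay, antagonist mode. Cells were seeded 18 h, dye-loaded 1 h at 37 C and given compound for 5 min at RT, then acetylcholine was added at 50nM. FDSS fluorescence was read 3 min; 15 concentrations, three runs.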

The nature of experiment [19]: cAMP Responsive Elements (CRE) small molecule agonists, cell-based qHTS assay (AID 1963590). The gist of the method: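 CRE-bla HEK 293T cells, 2,000/well in DMEM with 10% dialyzed FBS and 25 mM HEPES, pre-incubated 18 h at 37 C, then exposed to compound 3 h at 37 C. Beta-lactamase reporter read with LiveBLAzer B/G FRET substrate after 2 h at room temperature.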
The target in experiment [20] is D(2) dopamine receptor (Homo sapiens) (UniProt P14416). In words: Dopamine D2 receptor (DRD2) small molecule agonists, cell-based qHTS assay (AID 1963594). Note: nearly all actives have a fitted effect of over 35% in size. The gist of the method:
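cAMP accumulation in DRD2-HEK293 cells measured by HTRF after 1 h detection; compounds added 10 min before NKH477 (200nM […]) forskolin-analogue stimulation, 30 min at room temperature, with Ro20-1724 present at 0.1 mM final.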

Chain of Muscarinic acetylcholine receptor M1 (Homo sapiens) (P11229 whole entry, looked up): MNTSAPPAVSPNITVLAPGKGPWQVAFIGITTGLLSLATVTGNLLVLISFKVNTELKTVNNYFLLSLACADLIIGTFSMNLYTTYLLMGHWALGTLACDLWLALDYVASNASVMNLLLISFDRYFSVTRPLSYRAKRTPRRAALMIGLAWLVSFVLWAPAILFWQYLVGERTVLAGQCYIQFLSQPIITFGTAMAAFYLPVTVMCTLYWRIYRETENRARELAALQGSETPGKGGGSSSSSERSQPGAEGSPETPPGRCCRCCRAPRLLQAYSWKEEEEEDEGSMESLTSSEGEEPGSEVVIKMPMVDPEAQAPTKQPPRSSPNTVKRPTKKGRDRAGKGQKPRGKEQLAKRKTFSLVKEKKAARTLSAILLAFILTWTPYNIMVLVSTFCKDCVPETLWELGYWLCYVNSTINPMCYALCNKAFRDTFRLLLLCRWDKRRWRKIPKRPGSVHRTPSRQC
Chain of D(2) dopamine receptor (Homo sapiens) (P14416 whole entry, looked up): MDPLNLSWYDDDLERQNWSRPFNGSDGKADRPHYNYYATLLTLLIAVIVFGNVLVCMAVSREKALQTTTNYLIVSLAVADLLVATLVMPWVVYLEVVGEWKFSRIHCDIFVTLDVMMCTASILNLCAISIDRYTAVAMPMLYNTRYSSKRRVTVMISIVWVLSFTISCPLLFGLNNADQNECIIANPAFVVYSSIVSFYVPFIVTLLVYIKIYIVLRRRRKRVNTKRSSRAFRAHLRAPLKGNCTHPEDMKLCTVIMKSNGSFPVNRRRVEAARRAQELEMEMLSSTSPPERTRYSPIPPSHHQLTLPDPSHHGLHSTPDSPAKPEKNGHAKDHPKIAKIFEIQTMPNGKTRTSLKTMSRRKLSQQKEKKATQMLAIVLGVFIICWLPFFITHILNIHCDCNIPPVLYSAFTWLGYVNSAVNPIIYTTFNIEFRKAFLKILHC
Chain of 5-hydroxytryptamine receptor 2A (Homo sapiens) (P28223 whole entry, looked up): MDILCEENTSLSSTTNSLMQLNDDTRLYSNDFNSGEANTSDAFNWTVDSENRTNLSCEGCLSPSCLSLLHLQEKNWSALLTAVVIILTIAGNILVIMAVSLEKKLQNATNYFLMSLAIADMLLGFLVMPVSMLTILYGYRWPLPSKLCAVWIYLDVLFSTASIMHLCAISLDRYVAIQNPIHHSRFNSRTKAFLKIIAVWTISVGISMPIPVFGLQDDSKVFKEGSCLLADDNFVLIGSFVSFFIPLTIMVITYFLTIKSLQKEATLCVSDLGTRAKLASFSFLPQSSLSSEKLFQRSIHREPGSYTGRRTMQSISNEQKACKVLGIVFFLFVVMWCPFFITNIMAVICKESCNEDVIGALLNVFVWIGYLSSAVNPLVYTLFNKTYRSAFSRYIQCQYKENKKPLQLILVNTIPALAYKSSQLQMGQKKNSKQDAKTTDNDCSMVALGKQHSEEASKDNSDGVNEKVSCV
Chain of Beta-2 adrenergic receptor (Homo sapiens) (P07550 whole entry, looked up): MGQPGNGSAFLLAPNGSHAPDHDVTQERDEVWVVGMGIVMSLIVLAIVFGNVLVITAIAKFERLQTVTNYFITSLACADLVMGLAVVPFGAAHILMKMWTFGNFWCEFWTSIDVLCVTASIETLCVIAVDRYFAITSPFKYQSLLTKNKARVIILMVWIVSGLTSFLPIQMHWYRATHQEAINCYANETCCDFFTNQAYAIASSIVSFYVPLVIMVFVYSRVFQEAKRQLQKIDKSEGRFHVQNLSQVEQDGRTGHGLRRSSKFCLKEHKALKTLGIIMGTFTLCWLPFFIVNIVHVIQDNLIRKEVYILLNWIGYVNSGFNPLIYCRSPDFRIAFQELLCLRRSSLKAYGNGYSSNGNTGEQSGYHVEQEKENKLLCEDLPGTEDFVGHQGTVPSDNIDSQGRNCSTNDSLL
Chain of Gonadotropin-releasing hormone receptor (Homo sapiens) (P30968 whole entry, looked up): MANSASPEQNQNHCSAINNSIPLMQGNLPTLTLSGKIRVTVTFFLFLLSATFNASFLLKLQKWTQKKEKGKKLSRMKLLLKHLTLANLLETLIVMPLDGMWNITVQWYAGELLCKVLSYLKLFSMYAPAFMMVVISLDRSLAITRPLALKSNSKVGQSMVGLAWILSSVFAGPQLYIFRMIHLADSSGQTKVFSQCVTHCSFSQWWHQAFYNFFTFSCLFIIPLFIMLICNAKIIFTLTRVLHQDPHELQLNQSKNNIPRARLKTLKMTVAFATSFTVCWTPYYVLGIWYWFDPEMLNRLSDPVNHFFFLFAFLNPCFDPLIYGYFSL
Chain of KiSS-1 receptor (Homo sapiens) (Q969F8 whole entry, looked up): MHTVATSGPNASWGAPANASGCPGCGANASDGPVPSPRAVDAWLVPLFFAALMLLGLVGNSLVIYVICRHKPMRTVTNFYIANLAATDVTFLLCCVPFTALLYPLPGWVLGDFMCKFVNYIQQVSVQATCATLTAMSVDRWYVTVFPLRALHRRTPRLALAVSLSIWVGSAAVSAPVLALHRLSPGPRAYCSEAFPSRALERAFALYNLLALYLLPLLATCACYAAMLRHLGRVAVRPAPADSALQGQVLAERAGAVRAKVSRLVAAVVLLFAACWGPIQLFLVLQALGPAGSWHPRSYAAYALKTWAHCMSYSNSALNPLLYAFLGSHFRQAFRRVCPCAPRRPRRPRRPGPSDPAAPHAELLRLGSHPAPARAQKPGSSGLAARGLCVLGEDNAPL

For `Clc1ccc(C(c2ccccc2Cl)C(Cl)(Cl)Cl)cc1` (stereo not given), the Potency in experiment [1] was 43.5 µM (active). In addition, the Potency entry in [2], in experiment [3], in [4], in [5], in experiment [6] and in experiment [7] was “inactive” each time. Further, the Potency entry in experiment [8], in experiment [9], in experiment [10], in [11], in experiment [12] and in experiment [13] was “inactive” throughout. Besides, the Potency result in experiment [14] and in experiment [15] was “inactive” throughout.
On to `CCOS(C)(=O)=O`, for which the Potency result in [1], in [2], in experiment [3], in [4], in [5] and in experiment [6] was “inactive” throughout. The Potency result in experiment [7], in [16], in experiment [9], in [17], in experiment [10] and in [11] was “inactive” in each case. Besides, the Potency entry in experiment [18], in experiment [12], in [19], in experiment [13], in experiment [14] and in experiment [20] was “inactive” in each case. Further, the Potency result in experiment [15] is “inactive”.
With `CC(C)C1(C)N=C(c2nc3ccccc3cc2C(=O)O)NC1=O` (stereo not given), the Potency entry in [1], in experiment [2], in experiment [3], in experiment [4], in [5] and in experiment [6] was “inactive” each time. The Potency entry in [7], in [16], in experiment [9], in [17], in experiment [10] and in [11] was “inactive” throughout. The Potency result in experiment [18], in [12], in experiment [19], in [13], in [14] and in experiment [20] was “inactive” throughout. Further, the Potency result in experiment [15] was “inactive”.
As to `O=C(O)C(F)(F)C(F)(F)C(F)(F)C(F)(F)C(F)(F)C(F)(F)C(F)(F)C(F)(F)C(F)(F)C(F)(F)F`, the Potency result in experiment [1], in [2], in experiment [3], in experiment [4], in [5] and in experiment [6] was “inactive” in each case. For the same compound, the Potency entry in [7], in experiment [16], in experiment [9], in experiment [17], in [10] and in [11] was “inactive” in each case. The Potency result in experiment [18], in experiment [12], in experiment [19], in experiment [13], in experiment [14] and in [20] was “inactive” each time.
As for `C/C=C/CC#N`, the Potency entry in experiment [1], in experiment [2], in experiment [3], in experiment [4], in [5] and in [6] was “inactive” each time. Also, the Potency entry in experiment [7], in [16], in experiment [9], in experiment [17], in experiment [10] and in [11] was “inactive” each time. Further, the Potency result in [18], in experiment [19], in [13], in experiment [14], in experiment [20] and in experiment [15] was “inactive” in each case.
On to `Cc1ccc(CCl)cc1`, for which the Potency result in experiment [1], in [2], in experiment [3], in experiment [4], in experiment [5] and in experiment [6] was “inactive” throughout. Moreover, the Potency result in experiment [7], in experiment [8], in experiment [17], in experiment [10], in experiment [11] and in [12] was “inactive” throughout. For the same compound, the Potency result in experiment [19], in [14] and in [15] was “inactive” in each case.
Regarding `O=Cc1ccc(Cl)cc1Cl`, the Potency result in experiment [1], in experiment [2], in experiment [3], in experiment [4], in experiment [5] and in experiment [6] was “inactive” throughout. Moreover, the Potency entry in [7], in experiment [16], in experiment [9], in experiment [17], in experiment [11] and in [12] was “inactive” in each case. Moreover, the Potency entry in [19], in experiment [13], in experiment [14], in experiment [20] and in experiment [15] was “inactive” throughout.
As for `CCCCCCCCOC(=O)c1ccccc1C(=O)OCCCCCCCC`, the Potency result in [1], in [2], in experiment [3], in [4], in experiment [5] and in [6] was “inactive” throughout. In addition, the Potency entry in [7], in experiment [16], in experiment [9], in experiment [17], in [10] and in experiment [11] was “inactive” throughout. Besides, the Potency entry in experiment [18], in [12], in experiment [19], in experiment [13], in experiment [14] and in experiment [20] was “inactive” each time. For the same compound, the Potency result in experiment [15] is “inactive”.
